Measurements: the supplement of paper PMC11001985

Target: HSP90AA1 (UniProt P07900)
Assay: lysine labeling ratio R10:1 (500 µM / 50 µM probe), SILAC-ABPP in living cells; higher = lower intrinsic lysine reactivity toward the probe, active = 2 or less
Conditions: HeLa, probe concentrations 500 vs 50 µM
Procedure: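 Living HeLa cells (SILAC light/heavy) in PBS at room temperature were labeled with 50 µM versus 500 µM of the lysine-reactive, reductant-cleavable probe OPA-S-S-alkyne (SILAC labeling time not stated). Probe-modified peptides were CuAAC-biotinylated, captured on neutravidin and eluted with DTT/IAA, then quantified by LC-MS/MS. R = median peptide ratio per lysine (500/50 µM), combined over 3 forward and 3 reverse SILAC replicates. Ratios are capped at 20; R < 2 = hyper-reactive.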

Measured: lysine labeling ratio R10:1

C#CCNC(=O)CCSSCCC(=O)NCCc1ccc(C=O)c(C=O)c1
inactive: lysine site: K58 3.2 | lysine site: K84 4.81 | lysine site: K458 2.96 | lysine site: K585 6.47 | lysine site: K632 5.33
active: lysine site: K457 0.935
